Screens deposited in PubChem BioAssay by National Center for Advancing Translational Sciences (NCATS).
RGS12 GoLoco inh: qHTS Assay for Inhibitors of RGS12 GoLoco Motif Activity (Red Fluorophore); Guanine nucleotide-binding protein G(i) subunit alpha-1 (Homo sapiens), P63096; Gai1:RGS12 GoLoco peptide FP, rhodamine, 10 min; Potency, µM (top dose mostly 61.6 µM), for the others: at the top dose activity, negative = inhibition, actives largely listed as inhibitors; hit rate 0.44% among 230,000; AID 880, 2007; active = well fitted inhibition curve with a large enough effect, not every such curve was filed as active; inactive = no such curve, though single readings can be large or run the other way; also: % is scaled to controls: 0 for no effect and ±100 for the full control effect; nearly all actives have a fitted effect of over 30% in size
Target sequence (P63096 whole entry, looked up): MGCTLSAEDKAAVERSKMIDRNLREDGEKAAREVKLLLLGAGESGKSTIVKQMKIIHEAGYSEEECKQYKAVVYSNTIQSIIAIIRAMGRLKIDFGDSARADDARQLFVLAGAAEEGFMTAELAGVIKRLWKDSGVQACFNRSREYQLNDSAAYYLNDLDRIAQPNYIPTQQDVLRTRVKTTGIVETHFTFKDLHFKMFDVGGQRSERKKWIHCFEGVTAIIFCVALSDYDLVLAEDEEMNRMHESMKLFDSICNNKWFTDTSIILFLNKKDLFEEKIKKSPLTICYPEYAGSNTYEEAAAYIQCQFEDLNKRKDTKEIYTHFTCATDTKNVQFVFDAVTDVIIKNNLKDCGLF
ERG-DNA inh: qHTS for Small Molecule Inhibitors of the ERG Ets/DNA interaction. Transcriptional regulator ERG (Homo sapiens), P11308. fluorescence polarization, His-ERG Ets domain / labelled DNA. Potency, µM (doses to about 76.9 µM), inactives show at the top dose FP activity, negative = inhibition, most hits filed as inhibitors. hit rate 0.028% among 370,000; active = well fitted inhibition curve with a large enough effect in the polarisation, with a control signal flat; inconclusive = small, poorly fitted or top-dose-only effect, or effect the other way, or a change in a side signal; inactive = no such curve, though single readings can be large or run the other way; the % refers to the polarisation;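 also: polarization taken with two DNA probes labelled with fluorescein and Texas red; % of control where 0% means no effect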
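His-tagged ERG Ets domain (1 uM in the protein solution; 300mM KCl, 50mM Tris-HCl, 1mM EDTA, 1mM DTT, pH 7.5) received compound, then a probe mix of 5 nM fluorescein-DNA and 100nM Texas-615-DNA. Fluorescence polarization was read for both dyes.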
Anesthetic bind: qHTS Assay for Identification of Novel General Anesthetics. Ferritin light chain (Equus caballus), P02791. apoferritin/1-aminoanthracene competitive binding, fluorescence. Potency, µM (titrated, usually from 77.5 µM), inactives show at the highest dose activity change, negative = displacement, usual class: inhibitors. hit rate 0.074% among 350,000. AID 485281, 2010; also: % is scaled to controls: 0 for no effect and ±100 for the full control effect; nearly all actives have a fitted effect of over 20% in size
Target sequence (P02791 2-175 limits assumed): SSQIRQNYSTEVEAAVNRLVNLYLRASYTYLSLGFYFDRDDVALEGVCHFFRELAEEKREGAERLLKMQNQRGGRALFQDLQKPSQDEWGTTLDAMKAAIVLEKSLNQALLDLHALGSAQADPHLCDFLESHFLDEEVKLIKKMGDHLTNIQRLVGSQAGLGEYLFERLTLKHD
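Steps: apoferritin (10 uM) was premixed with half-saturated 1-AMA in PBS, compounds were pin-transferred, plates stood 10 min at room temperature, fluorescence was read at 380/535 nm, and curves were fitted with a Hill equation.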
BRCA1 expr act: qHTS Assay to Identify Small Molecule Activators of BRCA1 Expression. Potency, µM (doses to about 46.1 µM), for the others: top-dose activation, usual class: activators. hit rate 1.1% among 380,000. MCF7-BRCA1-FFLuc reporter, luminescence, 48 h; response scale: scaled: vehicle 0%, 10 µM genistein 100%; also: nearly all actives have a fitted effect of over 80% in size
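MCF7-BRCA1-FFLuc cells, 2000/well in phenol-red-free MEM, attached 2 h then treated 48 h at 37 C. Luciferase luminescence read 15 min after reagent; normalized to genistein maximum activation (10microM) and DMSO, concentration-response fitted.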
* = called active by the depositor; ? = inconclusive; nt = no result given; [ ] = another dose, or the depositor's remark. Only some compounds are listed: those with a hit (about 1.2% of all), similar ones and a draw of the others. Unless noted, calls follow the shape of the dose curve; as a rule, active = well fitted curve in the direction sought with a large enough effect; inconclusive = small, poorly fitted or top-dose-only effect, or another doubt; inactive = no such curve, though single readings can be large; an effect the other way counts as inactive or inconclusive. Potency is read from the fitted curve at half-maximal effect.

SMILES | RGS12 GoLoco inh | ERG-DNA inh | Anesthetic bind | BRCA1 expr act
Cc1cc(C(=O)CSc2n[nH]c(N)n2)c(C)n1-c1cccc(F)c1 | -2% | nt | -19% | 13µM*
CN1CC[C@H](c2c(O)cc(O)c3c(=O)cc(-c4ccccc4Cl)oc23)[C@@H](O)C1 | nt | nt | nt | 0%
Nc1nc(N2CCN(Cc3ccccc3)CC2)n[nH]1 | 9% | 35µM* | -1% | 6%
Cc1ccc2c(C)c(C(=O)N(C)C(C)c3ccon3)oc2c1C (stereo not given) | nt | 32µM* | -15% | 10µM*
Cc1ccc(NC(=O)c2sc3nc(CCl)[nH]c(=O)c3c2C)c(C)c1 | 19% | 0% | -23% | 11µM*
O=C(CC(Nc1ccccc1)C(=O)O)c1ccccc1 (stereo not given) | 7% | -3% | ? | 11µM*
O=C(Cc1cccs1)NCc1ccc(Cl)cc1Cl | nt | 0% | -21% | 4µM*
COc1ccc(Nc2nc(CC(C)=O)ns2)cc1 | 9% | -10% | -11% | 10µM*
O=C(CNC(=O)c1ccc(Cl)cc1Cl)OCC(=O)c1ccc2c(c1)OCCO2 | 4% | -2% | 14µM* | 31%
N#C/C(=C/c1ccc(OCc2ccc(C(=O)O)cc2)cc1)C(=O)Nc1ccccc1 | nt | 14% | 2% | -2%
COc1cccc(CNC(=O)Cn2nc(-c3ccc(C)cc3)ccc2=O)c1 | nt | 5% | ? | nt
CC(C)CNc1ncnc2oc(-c3ccco3)c(-c3ccco3)c12 | nt | nt | nt | -12%
Cc1ccc(C)c2c1NC(C(=O)O)C1CC=CC21 (stereo not given) | nt | nt | nt | 0%
COc1cccc2ccc(/C=C/c3ccc4c(c3)OCO4)nc12 | nt | nt | nt | 3.5µM*
O=C(NCCn1cc(SCC(=O)N2CCOCC2)c2ccccc21)c1ccccc1 | -4% | -8% | -1% | 45%
O=C(CC(C(=O)O)c1ccccc1)c1cccs1 (stereo not given) | -7% | 9% | 2% | -4%
CC(=O)N1c2ccccc2C(C)(c2ccc(C)cc2)CC1(C)C (stereo not given) | nt | 3% | 0% | -14%
Cc1nn(-c2ccccc2)c(Cl)c1/C=N/NC(=O)c1ccco1 | 10% | -7% | -9% | 6.3µM*
CCN(Cc1ccccc1)c1ccc(/C=C/c2nccc3ccccc23)cc1 | nt | nt | nt | -14%
COc1cccc(/C=N/N2CCN(c3ccc(Cl)cc3)CC2)c1OC | nt | -7% | -2% | -2%
CCOc1ccc2c(c1)sc(=NC(=O)C1CC1)n2C | 1% | nt | -6% | 2.8µM*
c1ccc(-c2noc(C34CC5CC(CC(C5)C3)C4)n2)nc1 | 11% | -10% | ? | 3.5µM*
COc1cc(/C=C(\C#N)c2nc3ccc(C)cc3[nH]2)c([N+](=O)[O-])cc1OC | 5% | -18% | ? | -33%
CCc1sc(C(=O)Nc2ccc(NC(C)=O)cc2)cc1C | 0% | -4% | -6% | 15%
CCOC(=O)CCCNC(=O)N1CCc2nc(-c3ccc(OC)cc3C)c3c(c2C1)CO[C@@H](c1ccccc1)C3 | 3%[14.2 µM] | nt | nt | nt
SMILES | RGS12 GoLoco inh | ERG-DNA inh | Anesthetic bind | BRCA1 expr act
N#C/C(=C\c1ccc(OCc2ccc(Br)cc2)cc1)C(=O)Nc1cccc(C(=O)O)c1 | nt | 4% | -19% | 7.1µM*
COc1ccc(C(=O)Nc2cccc(/C(C)=N\NC(=O)c3ccoc3C)c2)cc1OC | nt | 1% | -20% | 31%
CC(C)[C@H](NC(=O)[C@@H]1CSSC[C@H](NC(=O)[C@H](CC(=O)O)NC(=O)[C@H](C)NC(=O)[C@@H](NC(=O)CNC(=O)[C@H](C)N)[C@@H](C)O)C(=O)N[C@@H](Cc2ccccc2)C(=O)N[C@@H](Cc2c[nH]c3ccccc23)C(=O)N[C@@H](CCCCN)C(=O)N[C@@H](Cc2ccc(O)cc2)C(=O)N1)C(=O)O | nt | nt | -4% | nt
CCN1/C(=C2\C(=O)N(c3ccccc3)N=C2C)C=Cc2cc(C)ccc21 | 3.5µM* | 2% | -2% | -4%
COc1cc(C(c2c(C)[nH][nH]c2=O)c2c(C)[nH][nH]c2=O)ccc1OC(=O)c1cccc([N+](=O)[O-])c1 | 8% | -5% | ? | 2%
CC(CNC(=O)c1cc2ccccn2n1)c1ccccc1 (stereo not given) | nt | 17% | -7% | nt
C(=N\NCc1ccccc1)/c1ccc2nccnc2c1 | 3% | 0% | 1% | 4.5µM*
CCc1ccc(Oc2c(C(F)(F)F)oc3c(CN4CCCC(C)C4)c(O)ccc3c2=O)cc1 (stereo not given) | nt | 0% | 5% | nt
COC(=O)c1ccc(CSc2nnc(C)s2)cc1 | -6% | 3% | -12% | 90%
CCOc1ccc(N(CC(=O)Nc2cc(C)cc(C)c2)S(C)(=O)=O)cc1 | nt | -2% | -17% | 13µM*
Cc1ccc(-c2csc3ncnc(Sc4nnnn4C4CC4)c23)cc1 | nt | nt | nt | -4%
CC#CCN1c2ccccc2[C@]23C[C@@H](C(=O)OC)N(S(=O)(=O)c4ccc(C(F)(F)F)cc4)C2=NC(C(=O)OC)=C(C(=O)OC)[C@H]13 | 3%[14.2 µM] | nt | nt | nt
C=CCn1cccc(C(=O)Nc2ccc(SC)cc2)c1=O | nt | 7% | -18% | 58%
CCOc1ccc(NC(=O)Nc2cc(C)ccc2F)cc1 | 6% | 3% | -3% | 2.5µM*
CCNc1oc(COc2cccc(C)c2)nc1C#N | 2% | 3% | ? | 11µM*
COc1ccc(OC)c(C2=Nn3c(nnc3-c3ccc(OC)c(OC)c3)SC2)c1 | nt | nt | -18% | nt
CCCN1CNc2c(c(=O)[nH]c(=S)n2CCc2cc(C)cc(C)c2)C1 | nt | nt | nt | -10%
Nc1nc(=S)c2n[nH]nc2[nH]1 | nt | nt | nt | -1%
CC(=O)Nc1ccc(NC(=O)Nc2cccc(Cl)c2)cc1 | nt | -1% | 11% | ?
CC(=O)Nc1ccc2nc(-c3cccs3)[nH]c2c1 | -4% | -3% | -5% | 6.3µM*
CCC(C)NC(=O)c1cc2cc3ccc(OC)cc3nc2o1 (stereo not given) | nt | -2% | 10% | 11µM*
O=C(NC1CC1)c1ccc2sc([C@H]3C[C@H](O)[C@@H](CO)O3)nc2c1 | nt | nt | nt | 2%
COc1ccc(NC(=O)N2CCc3ccccc3C2)cc1 | nt | 7% | -11% | 7.9µM*
COc1ccc(-c2nn(-c3ccccc3)cc2C#N)cc1 | 0% | -4% | -2% | 4µM*
O=C1CN(C(=O)COc2ccc([N+](=O)[O-])cc2Cl)c2ccccc2N1 | nt | 3% | nt | 11µM*
SMILES | RGS12 GoLoco inh | ERG-DNA inh | Anesthetic bind | BRCA1 expr act
O=C(Nc1ccc2nc(-c3ccc(Br)o3)[nH]c2c1)c1cccs1 | 6% | 7% | 22% | 10µM*
Cc1nc2ccc(NC(=O)c3ccccc3)cc2s1 | -21% | -2% | -9% | 3.5µM*
N/C(=N\OC(=O)CSc1ccccc1)c1ccccn1 | nt | 0% | ? | 6.3µM*
CCOc1ccc(NC(=O)c2ccc(NC(=O)COC(=O)Cc3ccc(OC)cc3)cc2)cc1 | 9% | 0% | -1% | 4.5µM*
CC(C)NC(=O)c1ccc2sc([C@H]3C[C@H](O)[C@@H](CO)O3)nc2c1 | nt | nt | nt | 0%
COc1ccc(CCNC(=O)Cc2ccc(OCc3ccccc3)c(OC)c2[N+](=O)[O-])cc1OCc1ccccc1 | 36% | -4% | 35µM* | -46%
CN(C)c1ccc(/C=C/c2ccnc3ccc(Br)cc23)cc1 | nt | nt | nt | -20%
COC(=O)C1=C[C@@H](C(=O)OC)[C@@H]2C3=C(C(=O)[C@@]2(CC(C)C)NC(=O)c2ccccc2)[C@H](C)n2c(=O)n(-c4ccccc4)c(=O)n2[C@@H]3C1 | nt | nt | -18% | nt
O=C(CSc1nccn1-c1ccccc1)Nc1nc2ccccc2s1 | nt | 2% | -7% | 11µM*
COc1ccccc1OCC(=O)Nc1ccc2c(c1)OCCO2 | nt | -7% | -8% | ?
Cc1cc(NC(=O)Nc2ccc(C)c(C)c2)no1 | -2% | 0% | -15% | 7.9µM*
OCc1cn(-c2ccccc2)nc1-c1cc2ccccc2o1 | -1% | 11% | -7% | 2.5µM*
O=Nc1c(O)c2ccccc2c2ccccc12 | nt | 11% | nt | -32%
CC(=O)N/C(=C/c1ccccc1)c1ccncc1 | nt | nt | nt | 104%
